# Results published in the antibiotic and cytotoxicity screens of Wong et al. (2023).
# In all, about 39,000 compounds went through this assay and about 3,300 (8.5%) were called active. The sample holds actives, similar compounds and a random draw of the others, so the mix is not that of the screen.
# Tested on: HepG2
# Test: cytotoxicity call (relative viability < 0.9)
# Settings: 10 µM
row,Structure (SMILES),cytotoxicity call
1,CC(C)(c1cc(Br)c(O)c(Br)c1)c1cc(Br)c(O)c(Br)c1,inactive
2,O=S(=O)(c1cccc2cnccc12)N1CCCNCC1,active
3,C[C@@H]1CCCCO[C@@H](CN(C)Cc2ccc(Cl)c(Cl)c2)[C@@H](C)CN([C@H](C)CO)C(=O)c2cc(NC(=O)C3CCCCC3)ccc2O1,active
4,C[C@H]1CN([C@@H](C)CO)C(=O)Cc2cc(NS(=O)(=O)c3cccs3)ccc2O[C@H]1CN(C)S(=O)(=O)c1ccccc1,inactive
5,Cc1ccc(S(=O)(=O)N(C)C[C@@H]2Oc3ccc(NC(=O)C4CC4)cc3CC(=O)N([C@@H](C)CO)C[C@@H]2C)cc1,active
6,C[C@H](CO)N1C[C@H](C)[C@@H](CN(C)Cc2ccc(C(F)(F)F)cc2)Oc2ccc(NC(=O)Nc3cccc4ccccc34)cc2CC1=O,inactive
7,COC(=O)c1ccc(O)c(O)c1,inactive
8,C[C@H]1O[C@@H](n2cc(F)c(=O)[nH]c2=O)[C@H](O)[C@@H]1O,inactive
9,O=C(O)c1cc2n(n1)CCC2,inactive
10,C[C@@H]1CN([C@H](C)CO)C(=O)Cc2cc(NS(=O)(=O)c3ccc(Cl)cc3)ccc2O[C@@H]1CN(C)Cc1ccc(C(F)(F)F)cc1,inactive
11,Cc1noc(C)c1S(=O)(=O)N(C)C[C@@H]1Oc2ccc(NC(=O)Cc3ccccc3)cc2CC(=O)N([C@@H](C)CO)C[C@@H]1C,inactive
12,O=c1[nH]c(=S)[nH]nc1O,inactive
13,C[C@@H]1CN([C@H](C)CO)C(=O)c2c(c3ccccc3n2C)-c2ccccc2CO[C@@H]1CN(C)S(=O)(=O)c1ccc(C(F)(F)F)cc1,inactive
14,COCC(=O)N(C)C[C@H]1Oc2cc(C#Cc3ccccc3)ccc2S(=O)(=O)N([C@H](C)CO)C[C@H]1C,inactive
15,CC(C)CC#Cc1cnc2c(c1)C(=O)N([C@@H](C)CO)C[C@@H](C)[C@H](CN(C)S(=O)(=O)c1ccccc1)O2,inactive
16,C[C@@H]1CCCCO[C@H](CN(C)C(=O)Nc2ccc(F)cc2)[C@H](C)CN([C@@H](C)CO)C(=O)c2cc(NC(=O)C3CCCCC3)ccc2O1,inactive
17,C[C@H]1CCCCO[C@H](CN(C)Cc2ccc3c(c2)OCO3)[C@@H](C)CN([C@@H](C)CO)C(=O)c2cc(NC(=O)Nc3ccc(F)cc3)ccc2O1,active
18,C[C@H]1CN([C@@H](C)CO)C(=O)c2cc(NS(=O)(=O)c3ccc(Cl)cc3)ccc2O[C@H]1CN(C)Cc1ccc(Oc2ccccc2)cc1,inactive
19,C[C@@H]1CCCCO[C@H](CN(C)S(=O)(=O)c2ccccc2)[C@H](C)CN([C@@H](C)CO)C(=O)c2cc(NC(=O)Nc3ccc(F)cc3)ccc2O1,active
20,C[C@H](CO)N1C[C@H](C)[C@H](CN(C)Cc2ccc(C(F)(F)F)cc2)Oc2ccc(NS(C)(=O)=O)cc2CC1=O,inactive
21,Cc1noc(C)c1S(=O)(=O)Nc1ccc2c(c1)C(=O)N([C@H](C)CO)C[C@H](C)[C@@H](CN(C)S(=O)(=O)c1cn(C)cn1)OCCCC[C@H](C)O2,inactive

row,Structure (SMILES),cytotoxicity call
1,Cc1cc(Cn2c(=O)n(Cc3cnc(C)s3)c(=O)c3cc(S(=O)(=O)NC4(C)CC4)ccc32)n(C)n1,inactive
2,COc1ccc(C#Cc2ccc3c(c2)O[C@H](CN(C)S(=O)(=O)c2ccccc2F)[C@@H](C)CN([C@@H](C)CO)S3(=O)=O)cc1,inactive
3,C[C@@H]1CCCCO[C@H](CN(C)C(=O)CCCN(C)C)[C@@H](C)CN([C@@H](C)CO)C(=O)c2cc(NC(=O)Nc3ccc(F)cc3)ccc2O1,inactive
4,NC(=O)NS(=O)(=O)c1ccc(N)cc1,inactive
5,C[C@@H]1CN([C@H](C)CO)C(=O)c2cc(NC(=O)C3CCCCC3)ccc2O[C@@H](C)CCCCO[C@H]1CN(C)Cc1ccc(Cl)c(Cl)c1,active
6,C[C@@H]1CCCCO[C@@H](CN(C)Cc2ccc(Cl)c(Cl)c2)[C@@H](C)CN([C@@H](C)CO)C(=O)c2cc(NS(=O)(=O)c3ccc(Cl)cc3)ccc2O1,active
7,CCN(CC)CCNC(C(=O)OCCC(C)C)c1ccccc1.Cl.Cl (configuration not stated),inactive
8,Cc1ccc(S(=O)(=O)N(C)C[C@@H]2Oc3ccc(NS(=O)(=O)c4cn(C)cn4)cc3CC(=O)N([C@H](C)CO)C[C@H]2C)cc1,inactive
9,COc1ccc2c3c([nH]c2c1)[C@H](CO)N(C[C@]13CCN(CC1)C(=O)Nc1ccc(cc1)F)C(=O)c1ccc(cc1)F,inactive
10,COc1ccc(CN(C)C[C@H]2OCCCC[C@H](C)Oc3ccc(NS(=O)(=O)c4ccc(Cl)cc4)cc3C(=O)N([C@@H](C)CO)C[C@H]2C)cc1,inactive
11,C[C@H]1CN([C@@H](C)CO)C(=O)Cc2cc(NC(=O)c3ccncc3)ccc2O[C@@H]1CN(C)Cc1ccc(-c2ccccc2)cc1,inactive
12,C[C@H]1CN([C@@H](C)CO)C(=O)c2cc(NS(C)(=O)=O)ccc2O[C@@H]1CN(C)S(=O)(=O)c1ccc(Cl)cc1,active
13,COc1ccc(S(=O)(=O)Nc2ccc3c(c2)C(=O)N([C@@H](C)CO)C[C@H](C)[C@@H](CN(C)S(=O)(=O)c2ccc(OC)cc2)O3)cc1,inactive
14,COC[C@@H](O)CNc1ncnc2c1CCNCC2,inactive
15,C[C@H]1CN([C@@H](C)CO)C(=O)c2cc(NS(C)(=O)=O)ccc2O[C@@H]1CN(C)Cc1ccc(C(F)(F)F)cc1,inactive
16,COc1ccccc1CNC(=O)C[C@@H]1C[C@@H]2c3cc(NC(=O)c4ccc5c(c4)OCO5)ccc3O[C@@H]2[C@H](CO)O1,inactive
17,C[C@@H]1CN([C@@H](C)CO)C(=O)c2cc(NC(=O)Nc3ccccc3)ccc2O[C@@H](C)CCCCO[C@@H]1CN(C)Cc1ccc2c(c1)OCO2,active
18,C[C@H](CO)N1C[C@H](C)[C@H](CN(C)S(=O)(=O)c2ccc(F)cc2)Oc2cc(C#Cc3ccc(F)cc3)ccc2S1(=O)=O,inactive
19,C[C@@H]1CN([C@H](C)CO)C(=O)c2cc(NC(=O)Nc3ccc(C(F)(F)F)cc3)ccc2O[C@@H](C)CCCCO[C@@H]1CN(C)S(=O)(=O)c1cccs1,inactive
20,C[C@@H]1CN([C@@H](C)CO)C(=O)c2cc(NS(=O)(=O)c3cn(C)cn3)ccc2O[C@@H](C)CCCCO[C@H]1CN(C)C,inactive
21,C[C@@H]1CN([C@@H](C)CO)C(=O)c2cc(NC(=O)CCC(F)(F)F)ccc2O[C@H]1CN(C)Cc1ccc(Cl)c(Cl)c1,active
